Laboratory results published in PubChem BioAssay AID686979 (National Center for Advancing Translational Sciences (NCATS), 2013).
Several values for one entry are separate records, joined by “and”; a condition that tells them apart may be missing. Equal values may be shown once. The whole screen tested about 420,000 compounds, of which about 50,000 (12%) were called active. Another 26% or so got no clear call; they are omitted. The call rests on the fitted dose curve; in most records, active means well fitted inhibition curve with a large enough effect; inconclusive means small, poorly fitted or top-dose-only effect; inactive means flat fitted curve, though single readings scatter. What follows is part of a selection rich in actives, with near analogues and random picks from the rest. Entries that show only a call come without a potency. Where a structure was tested more than once in an assay, its records may differ in their call.
Potency means the concentration at half of the fitted maximal effect.

Assay: qHTS for Inhibitors of human tyrosyl-DNA phosphodiesterase 1 (TDP1): qHTS in cells in presence of CPT; further: nearly all actives have a fitted effect of over 55% in size
Details: chicken DT40 Tdp1-/-;hTDP1 cells + 20 nM CPT, ATP luminescence, 48 h; series mostly up to 46.2 µM
In short: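 Chicken DT40 Tdp1-/- cells complemented with human TDP1, 400 cells/well, exposed to compounds plus 20 nM camptothecin for at least 48 h at 37 C; viability read as ATP content by CellTiter-Glo luminescence.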
In the case of O=c1[nH]c2cccnc2n1-c1ccc([N+](=O)[O-])cc1, the Potency is reported as “inactive”.
With COc1ccccc1C(=O)NC(CCSC)C(=O)NNC(=O)c1ccccc1C (stereo unspecified) the Potency was “inactive”.
With Cc1c(NC(=O)CCCOc2ccccc2)cccc1[N+](=O)[O-] the Potency was “inactive”.
In the case of O=C(Nc1cccc([N+](=O)[O-])c1)Nn1cnnc1, the Potency is reported as “inactive”.
With Cc1ccc(C)c(NC(=O)COC(=O)c2nn(C)c(=O)c3ccccc23)c1 the Potency was “inactive”.
In the case of C=C(C)COc1ccc(-c2nc(N)ncc2-c2ccccc2OC)c(O)c1, the Potency is reported as “inactive”.
For O=C1/C(=C\c2cccnc2)CN(Cc2ccccc2)C/C1=C\c1cccnc1, the Potency was 5.17 µM (active).
For O=C(CCC1N=C2c3ccccc3N=C(SCc3ccccc3F)N2C1=O)NCCc1ccccc1 (stereo unspecified), the Potency was “inactive”.
For COc1ccccc1Cn1c(CO)nc2ccccc21, the Potency was “inactive”.
For Cc1cccc(NC(=O)N2CCCCCC2)c1C, the Potency was “inactive”.
With CC(C)OC(=O)c1ccc(COc2ccc3ccc(=O)oc3c2)o1 the Potency was “inactive”.
In the case of CCn1cc(C(=O)OCC(=O)Nc2cc(C)cc(C)c2)c(=O)c2ccc(C)nc21, the Potency is reported as “inactive”.
For Cc1noc(C)c1CCC(=O)N1CCCC(CO)(Cc2ccccc2)C1 (stereo unspecified), the Potency was “inactive”.
With O=C(COc1ccccc1)NCCc1nc2ccccc2[nH]1 the Potency was “inactive”.
In the case of COc1cc2cc(C(=O)N/N=C/c3cccc(OC)c3OC)[nH]c2cc1OC, the Potency is reported as “inactive”.
In the case of NS(=O)(=O)c1ccc(NC(=O)CSc2nnc3c(n2)[nH]c2ccccc23)cc1, the Potency is reported as “inactive”.
In the case of COC(=O)C1=C(C)NC(=S)NC1c1ccc(OCC(=O)N2CC(C)OC(C)C2)c(OC)c1 (stereo unspecified), the Potency is reported as “inactive”.
For COc1ccc(C2(O)C(=O)Nc3ccccc32)cc1 (stereo unspecified), the Potency was “inactive”.
In the case of O=C(Cn1nnc2ccccc2c1=O)Nc1cc(C(F)(F)F)ccc1N1CCOCC1, the Potency is reported as “inactive”.
In the case of Cc1ccc(CNC(=O)[C@@H](NC(=O)Cc2ccccc2)C(C)C)cc1, the Potency is reported as “inactive”.
For C[C@@H]1CN([C@@H](C)CO)C(=O)c2cc(NS(C)(=O)=O)ccc2O[C@@H](C)CCCCO[C@H]1CN(C)C(=O)Nc1ccc2c(c1)OCO2, the Potency was “inactive”.
With O=C(NCCOc1ccccc1Cl)C(=O)Nc1ccccc1 the Potency was 20.6 µM (active).
For COc1ccc(OC)c(-c2csc(NC(=O)COC(=O)C3CC3)n2)c1, the Potency was “inactive”.
In the case of COC(=O)/C(=C\Nc1ccccc1)NC(=O)c1ccc(Cl)cc1Cl, the Potency is reported as “inactive”.
With C/[N+]([O-])=C\c1ccc([N+](=O)[O-])o1 the Potency was 25.9 µM (active).
For Cc1cccc(C(=O)OC(C)C(=O)NC2CCCc3ccccc32)c1O (stereo unspecified), the Potency was “inactive”.
In the case of CCC(=O)Nc1nnc(S(=O)(=O)N2CCCc3ccccc32)s1, the Potency is reported as “inactive”.
In the case of CC(C)[C@@H]1NC(=O)[C@H](Cc2ccccc2)NC(=O)[C@@H](CC(=O)O)NC(=O)CNC(=O)[C@H](CCCNC(=N)N)NC1=O, the Potency is reported as “inactive”.
In the case of Cc1cccc(C(C)C)c1NC(=O)COC(=O)C1CC(=O)N(Cc2ccccc2)C1 (stereo unspecified), the Potency is reported as “inactive”.
In the case of Cc1ccc(/C=N/NC(=O)COc2ccccc2-c2ccccc2)cc1, the Potency is reported as 0.164 µM (active).
In the case of O=C1c2ccccc2C(=O)N1c1cccc2ccccc12, the Potency is reported as “inactive”.
With O=C(NC1CCCC1)C(c1ccc(Cl)cc1)N(C(=O)c1csnn1)C1CC1 (stereo unspecified) the Potency was “inactive”.
With O=C1C=C(c2ccnc3cc(Cl)ccc23)C[C@@H](c2ccc3c(c2)OCO3)C1 the Potency was 5.8 µM (active).
In the case of CCOC(=O)N1CCN(Cc2ccc3c(c2)CN(C(=O)c2cccc(-n4cccn4)c2)CCO3)CC1, the activity change, negative = growth inhibition is reported as -11.3% [at 9.04 µM] (inactive).
For CC1(C)O[C@H]2CC(=O)OCC23[C@H]2CC[C@@]4(C)[C@H](c5ccoc5)OC(=O)[C@H]5O[C@]54[C@]2(C)C(=O)C[C@@H]13 (stereo partly specified), the Potency was “inactive”.
In the case of S=C(Nc1cccc(Cl)c1)Nc1ccc2cn[nH]c2c1, the Potency is reported as “inactive”.
With COc1ccc(C2Sc3ccccc3NC3=C2C(=O)c2ccccc23)c(OC)c1OC (stereo unspecified) the Potency was 1.84 µM (active).
With CC(Oc1ccccc1)C(=O)NN1Cc2ccccc2C1=N (stereo unspecified) the Potency was “inactive”.
For O=S(=O)(c1ccc(F)cc1)N1CCN=C1SCc1cccc(F)c1, the Potency was “inactive”.
With CN(C1CCS(=O)(=O)C1)S(=O)(=O)c1ccc2ccccc2c1 (stereo unspecified) the Potency was “inactive”.
In the case of O=C(c1ccco1)N1CCN(c2cccc(Cl)c2)CC1, the Potency is reported as “inactive”.
With COc1ccc(C(=O)NC(=S)NNC(=O)CCc2ccccc2)cc1 the Potency was 8.2 µM (active).
With CC(C)OCC(O)CN1CCN(C(c2ccccc2)c2ccccc2)CC1 (stereo unspecified) the Potency was “inactive”.
For CCn1cc(CN2CCC(n3nccc3NC(=O)CCCc3ccccc3)CC2)c(C)n1, the Potency was “inactive”.
With CC(=O)c1sc(NC(=O)c2ccc(C)cc2)nc1C the Potency was “inactive”.
For COc1cc(/C=C2\SC(=S)N(Nc3ncc(C(F)(F)F)cc3Cl)C2=O)cc(OC)c1OC, the Potency was “inactive”.
In the case of O=C(NCc1ccc(F)cc1)c1cc(C2CCCCN2C(=O)C2CCCCC2)on1 (stereo unspecified), the Potency is reported as 18.4 µM (active).
For COc1ccc(CCNC(=O)C(=O)NCC2CCNCC2)cc1OC, the Potency was “inactive”.
In the case of CC(OC(=O)c1ccccc1N1C(=O)C2C3CCC(C3)C2C1=O)C(=O)c1ccccc1 (stereo unspecified), the Potency is reported as “inactive”.
In the case of CCCCNC1(C#N)CCN(Cc2ccccc2)CC1, the Potency is reported as “inactive”.
For CCc1ccc(-n2nc(C)c3c(C)cc(=O)n(CC(=O)Nc4ccc(F)cc4C)c32)cc1, the Potency was “inactive”.
For Cc1ccc(Cl)cc1N1CCN(C(=O)c2cccn3c(=O)c4cc(Cl)ccc4nc23)CC1, the Potency was “inactive”.
With COc1ccccc1CNc1nc2ccc(Cl)cc2n2cnnc12 the Potency was “inactive”.
For CSc1ccccc1NC(=O)CN(C)CC(=O)Nc1cccc(Br)c1, the Potency was “inactive”.
For O=C(Nc1cccc(F)c1)c1cc(-c2ccco2)nc2ccccc12, the Potency was “inactive”.
In the case of NC(=O)NC(=O)C(OC(=O)CCNS(=O)(=O)c1ccccc1)c1ccccc1 (stereo unspecified), the Potency is reported as “inactive”.
With COc1cccc(-c2sc3ccc(OC)cc3c2-c2ccc(OCCN3CCCCC3)cc2)c1 the Potency was 18.4 µM (active).
With Cc1ccc(CSc2nc(-c3ccccc3)c(C#N)c(=O)[nH]2)cc1 the Potency was “inactive”.
For O=C(Nc1cccc(F)c1)N1CC2(CCN(C(=O)c3cnccn3)CC2)C1, the Potency was “inactive”.
In the case of Cc1ccc(C(=O)NNC(=O)OC(C)(C)C)c(Cl)c1, the Potency is reported as “inactive”.
With CCc1ccccc1OCC(=O)Nc1ccc(C)c(S(=O)(=O)N2CCCCCC2)c1 the Potency was 14.6 µM (active).
With CCOc1ccc(CCN2C(=O)c3cccnc3C2=O)cc1OCC the Potency was “inactive”.
For CC1C(=O)N(Cc2cn(CC3CCCCC3)nn2)CCS(=O)(=O)N1Cc1ccc(-c2cccc(N(C)C)c2)cc1 (stereo unspecified), the Potency was 4.61 µM (active).
In the case of Cc1cc(-c2ccccc2)n2nc(-c3ccccc3)cc2n1, the Potency is reported as “inactive”.
For CCn1c(=S)[nH]c2cc(S(=O)(=O)N3CCOCC3)ccc21, the Potency was “inactive”.
With COc1ccc(C(=O)Nc2cccnc2)cc1C(=O)Nc1cccnc1 the Potency was “inactive”.
With O=C(CN1CCN(c2cccc(Cl)c2)CC1)Nc1ccc(S(=O)(=O)N2CCOCC2)cc1 the Potency was 20.6 µM (active).
For COc1ccc2nc(NC(=O)[C@@H]3CCCN3C(=O)c3cccs3)sc2c1, the Potency was “inactive”.
In the case of COC(=O)c1ccc(COC(=O)c2cnccn2)cc1, the Potency is reported as “inactive”.
In the case of O=C(C1CC1)N1N=C2CCCCC2C1(O)C(F)(F)F (stereo unspecified), the Potency is reported as “inactive”.
In the case of O=C(c1cccc(Cn2cccn2)c1)N1CCOc2c(cc(-c3csc4ccccc34)cc2OC2CCOC2)C1 (stereo unspecified), the Potency is reported as 18.4 µM (active).
With O=C(CN1C(=O)NC2(CCCCCCC2)C1=O)NCc1ccc(F)cc1 the Potency was 16.4 µM (active).
For O=C(CC1SC(N2CCCC2)=NC1=O)Nc1ccc(C(=O)NCCc2ccc(F)cc2)cc1 (stereo unspecified), the Potency was “inactive”.
With COn1c(-c2ccc(Cl)cc2Cl)nc2ncccc21 the Potency was “inactive”.
With COc1ccccc1C(=O)COC(=O)CNS(=O)(=O)c1ccc(NC(C)=O)cc1 the Potency was “inactive”.
With O=C(NCCOc1ccccc1)c1ccccc1F the Potency was “inactive”.
In the case of COCCCNC(=S)N(CCN(C)C)Cc1cc2cc3c(cc2[nH]c1=O)OCCO3, the Potency is reported as “inactive”.
With CCc1ccc(N2C(=O)CN(S(=O)(=O)CC)CC2(C)C(=O)NC2CCCCC2)cc1 (stereo unspecified) the Potency was “inactive”.
In the case of O=c1c2cc([N+](=O)[O-])ccc2nc2n1CCC2, the Potency is reported as “inactive”.
With CCN(CC)c1ccc(/C=N/NC(=O)c2cnccn2)c(O)c1 the Potency was 5.17 µM (active).
With CSCCNC(=O)c1ccc2nc(Cc3ccccc3F)oc2c1 the Potency was “inactive”.
With Cc1ccc(NC(=O)CN2CCC(C(N)=O)CC2)cc1[N+](=O)[O-] the Potency was “inactive”.
For Cc1ccc(NC(=O)C2CCCN2C(=O)OCc2ccccc2)cc1C (stereo unspecified), the Potency was “inactive”.
For COc1ccc(C(=O)Nc2ccc3nc(N4CCCCC4)cc(C)c3c2)cc1OC, the Potency was 23.1 µM (active) and 20.6 µM (active).
With O=C1c2ccccc2-c2ccccc2NC1O (stereo unspecified) the Potency was “inactive”.
With CCN(CC)CCNS(=O)(=O)c1ccc(/C=C/C(=O)O)cc1 the Potency was “inactive”.
For Cn1c(SCC(=O)c2ccccc2)ncc(C(=O)Nc2ccc(F)cc2)c1=O, the Potency was “inactive”.
With CN(C(=O)CN(CCO)CC(=O)N(C)C(C)(C)Cc1ccccc1)C(C)(C)Cc1ccccc1 the Potency was “inactive and 3.66 µM (active)”.
For CCOC(=O)N1CCN(C(=O)C(=O)Nc2sc3c(c2C#N)CC(C)(C)OC3)CC1, the Potency was “inactive”.
For CC1CCCCC1NC(=O)COC(=O)Cc1ccc(Cl)cc1 (stereo unspecified), the Potency was “inactive”.
With Nc1ccc2[nH]c(=S)sc2c1 the Potency was “inactive”.
With COc1ccc(Cl)cc1NC(=O)CN(C)CC(=O)Nc1ccc2c(c1)OCO2 the Potency was “inactive”.
In the case of NC(=O)CCN1CCN(S(=O)(=O)/C=C/c2ccccc2)CC1, the Potency is reported as “inactive”.
For CCCS(=O)(=O)Nc1ccc(-c2cn3c(n2)SCC3)cc1, the Potency was “inactive”.
For CCNC(=O)c1ccc(OCC(=O)Nc2ccc(F)cc2)c(OC)c1, the Potency was “inactive”.
In the case of CC(CCc1ccccc1)NC(=O)c1cnc(Cl)c(Cl)c1 (stereo unspecified), the Potency is reported as “inactive”.
In the case of COc1ccc(C2/C(=C(/O)c3ccc(OC(C)C)cc3)C(=O)C(=O)N2CCCN2CCOCC2)cc1 (stereo unspecified), the Potency is reported as “inactive”.
With COc1cc(SC)ccc1C(=O)NNC(=O)C1COc2ccccc2O1 (stereo unspecified) the Potency was “inactive”.
With O=C(c1ccc2c(c1)N(Cc1ccccc1)C(=O)c1ccccc1S2(=O)=O)N1CCCC1 the Potency was 11.6 µM (active).
In the case of COc1cc(/C=C2/C(=O)ON=C2C)ccc1OCc1ccccc1F, the Potency is reported as 11.6 µM (active).
For CCN(CC)CCN1C(=O)C(=O)/C(=C(/O)c2ccc(OC)c(OC)c2)C1c1ccccn1 (stereo unspecified), the Potency was “inactive”.
With C/C=C/c1ccc(OCC(=O)OCC(=O)Nc2c(C)nn(-c3ccccc3)c2C)c(OC)c1 the Potency was “inactive”.
For CCN1CCN(CCNC(=O)c2ccc3c(c2)NC(=O)/C(=C\c2cccc(Cl)c2)S3)CC1, the Potency was 23.1 µM (active).
In the case of O=C(c1ccc(Cl)cc1)n1nc(-c2cccnc2)nc1NCc1ccc(F)cc1, the Potency is reported as “inactive”.
For COc1ccc(NC(=O)[C@H](NC(=O)[C@@H]2Cc3ccccc3CN2)c2ccccc2)cc1, the Potency was “inactive”.
For O=C(Nc1ccccc1-c1ccccc1)c1ccccc1[N+](=O)[O-], the Potency was “inactive”.
